Test results: PubChem BioAssay (NCATS)
Results filed as inconclusive are left out. Active and inactive are the calls of the source. Calls come from the whole dose curve; as a rule, active = well fitted cell-killing curve with a large enough effect; inconclusive = small, poorly fitted or top-dose-only effect, or effect the other way; inactive = flat fitted curve, though single readings scatter.

Assays:
Test in all cases: Primary qHTS to identify gynecologic anti-cancer compounds using libraries of approved drugs and bioactive compounds (AID 1345084); note: nearly all actives have a fitted effect of over 55% in size
C33A = conditions: Gynecologic cancer cell panel viability, ATPlite luminescence, 48 h; series mostly up to 57.5 µM
In short: (§1)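 Cells, 1,000 per well, were allowed to settle for 16 h at 37 C before compound addition. Five concentrations were tested for 48 h, and viability was read by ATPlite luminescence after 15 min at room temperature.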

CAOV3 = conditions: Gynecologic cancer cell panel viability, ATPlite luminescence, 48 h; series mostly up to 57.5 µM
In short: as §1

CASKI = conditions: Gynecologic cancer cell panel viability, ATPlite luminescence, 48 h; series mostly up to 57.5 µM
In short: as §1

Es-2 = conditions: Gynecologic cancer cell panel viability, ATPlite luminescence, 48 h; series mostly up to 57.5 µM
In short: as §1

HeLa = conditions: Gynecologic cancer cell panel viability, ATPlite luminescence, 48 h; series mostly up to 57.5 µM
In short: as §1

Hek293T = conditions: Gynecologic cancer cell panel viability, ATPlite luminescence, 48 h, control line for the selectivity index; series mostly up to 57.5 µM
In short: as §1

JEG-3 = conditions: Gynecologic cancer cell panel viability, ATPlite luminescence, 48 h; series mostly up to 57.5 µM
In short: as §1

OV90 = conditions: Gynecologic cancer cell panel viability, ATPlite luminescence, 48 h; series mostly up to 57.5 µM
In short: as §1

PA-1 = conditions: Gynecologic cancer cell panel viability, ATPlite luminescence, 48 h; series mostly up to 57.5 µM
In short: as §1

SKOV3 = conditions: Gynecologic cancer cell panel viability, ATPlite luminescence, 48 h; series mostly up to 57.5 µM
In short: as §1

Tov-21-G = conditions: Gynecologic cancer cell panel viability, ATPlite luminescence, 48 h; series mostly up to 57.5 µM
In short: as §1

Tov112D = conditions: Gynecologic cancer cell panel viability, ATPlite luminescence, 48 h; series mostly up to 57.5 µM
In short: as §1
% is set by controls: 0 for no effect and ±100 for the full control effect.

C/C=C/C=C/C=C/C(=O)O[C@@H]1C=C(CO)C(O)(C(=O)O)[C@@]2(C)CCCC(C)(C)[C@H]12 (some centres undefined)
inactive: Potency (C33A) | Potency (CAOV3) | Potency (CASKI) | Potency (Es-2) | Potency (HeLa) | Potency (Hek293T) | Potency (JEG-3) | Potency (OV90) | Potency (PA-1) | Potency (SKOV3) | Potency (Tov-21-G) | Potency (Tov112D)

C[C@H]1[C@H](C)CC[C@]2(C(=O)O[C@@H]3O[C@H](CO)[C@@H](O)[C@H](O)[C@H]3O)CC[C@]3(C(=O)O)C(=CCC4[C@@]5(C)CC[C@H](O[C@@H]6O[C@H](CO)[C@@H](O)[C@H](O)[C@H]6O)C(C)(C)C5CC[C@]43C)[C@H]12 (some centres undefined)
inactive: activity change, negative = cytotoxicity (C33A) 2.9% [at 11.6 µM] | activity change, negative = cytotoxicity (CAOV3) 0.882% [at 11.6 µM] | activity change, negative = cytotoxicity (CASKI) 0.925% [at 11.6 µM] | activity change, negative = cytotoxicity (Es-2) -10.9% [at 11.6 µM] | activity change, negative = cytotoxicity (HeLa) 13.2% [at 11.6 µM] | activity change, negative = cytotoxicity (Hek293T) 3.39% [at 11.6 µM] | activity change, negative = cytotoxicity (JEG-3) 1.79% [at 11.6 µM] | activity change, negative = cytotoxicity (OV90) -4.18% [at 11.6 µM] | activity change, negative = cytotoxicity (PA-1) 5.91% [at 11.6 µM] | activity change, negative = cytotoxicity (SKOV3) 23.4% [at 11.6 µM] | activity change, negative = cytotoxicity (Tov-21-G) -3.54% [at 11.6 µM] | activity change, negative = cytotoxicity (Tov112D) 2.01% [at 11.6 µM]

NC(Cc1c[nH]c2ccccc12)C(=O)NC(CCC(=O)O)C(=O)O (centres undefined)
inactive: Potency (C33A) | Potency (CAOV3) | Potency (CASKI) | Potency (Es-2) | Potency (HeLa) | Potency (Hek293T) | Potency (JEG-3) | Potency (OV90) | Potency (PA-1) | Potency (SKOV3) | Potency (Tov-21-G) | Potency (Tov112D)

C/C(=C\CO)CC/C=C(\C)C(=O)O[C@H]1[C@H](OC2OC=C(C(=O)O)C3CCC(C)(O)C23)O[C@H](CO)[C@@H](O)[C@@H]1O (some centres undefined)
inactive: Potency (C33A) | Potency (CAOV3) | Potency (CASKI) | Potency (Es-2) | Potency (HeLa) | Potency (Hek293T) | Potency (JEG-3) | Potency (OV90) | Potency (PA-1) | Potency (SKOV3) | Potency (Tov-21-G) | Potency (Tov112D)

CC(C)c1cc2c(c(O)c1O[C@@H]1O[C@H](CO)[C@@H](O)[C@H](O)[C@H]1O)CC1(O)CCC(O)C(C)(C)C1CC2 (some centres undefined)
inactive: Potency (C33A) | Potency (CAOV3) | Potency (CASKI) | Potency (Es-2) | Potency (HeLa) | Potency (Hek293T) | Potency (JEG-3) | Potency (OV90) | Potency (PA-1) | Potency (SKOV3) | Potency (Tov-21-G) | Potency (Tov112D)

CC[C@H]1OC(=O)[C@H](C)[C@@H](O[C@H]2C[C@@](C)(OC)[C@@H](O)[C@H](C)O2)[C@H](C)[C@@H](O[C@@H]2O[C@H](C)C[C@H](N(C)C)[C@H]2O)[C@@](C)(O)C[C@@H](C)[C@@H]2N[C@@H](COCCOC)OC([C@H]2C)[C@]1(C)O
inactive: Potency (C33A) | Potency (CAOV3) | Potency (CASKI) | Potency (Es-2) | Potency (HeLa) | Potency (Hek293T) | Potency (JEG-3) | Potency (OV90) | Potency (PA-1) | Potency (SKOV3) | Potency (Tov-21-G) | Potency (Tov112D)

C[C@]1(O)CC[C@@H]2C(C(=O)O)=CO[C@@H](O[C@@H]3O[C@H](COC(=O)c4ccc(O)cc4)[C@@H](O)[C@H](O)[C@H]3O)[C@@H]21
inactive: Potency (C33A) | Potency (CAOV3) | Potency (CASKI) | Potency (Es-2) | Potency (HeLa) | Potency (Hek293T) | Potency (JEG-3) | Potency (OV90) | Potency (PA-1) | Potency (SKOV3) | Potency (Tov-21-G) | Potency (Tov112D)

COc1cc(C2Oc3c(OC)cc(CCCO[C@@H]4O[C@H](CO)[C@@H](O)[C@H](O)[C@H]4O)cc3C2CO)ccc1O (some centres undefined)
inactive: Potency (C33A) | Potency (CAOV3) | Potency (CASKI) | Potency (Es-2) | Potency (HeLa) | Potency (Hek293T) | Potency (JEG-3) | Potency (OV90) | Potency (PA-1) | Potency (SKOV3) | Potency (Tov-21-G) | Potency (Tov112D)

CO[C@@H]1CC[C@H](OC[C@]2(COC(=O)c3ccc(C)[nH]3)[C@H](OC(C)=O)CC[C@@]3(C)[C@@H]4CC=C(C)[C@@H](C5=C(O)C(=O)OC5O)[C@]4(C)CC[C@@H]32)O[C@H]1C (some centres undefined)
inactive: Potency (C33A) | Potency (CAOV3) | Potency (CASKI) | Potency (Es-2) | Potency (HeLa) | Potency (Hek293T) | Potency (JEG-3) | Potency (OV90) | Potency (PA-1) | Potency (SKOV3) | Potency (Tov-21-G) | Potency (Tov112D)

C=C1[C@H]2[C@H](O[C@@H]3O[C@H](COC(=O)/C=C/c4cc(OC)c(O)c(OC)c4)[C@@H](O)[C@H](O)[C@H]3O)OC=C(C(=O)O)[C@H]2C[C@@H]1O
inactive: Potency (C33A) | Potency (CAOV3) | Potency (CASKI) | Potency (Es-2) | Potency (HeLa) | Potency (Hek293T) | Potency (JEG-3) | Potency (OV90) | Potency (PA-1) | Potency (SKOV3) | Potency (Tov-21-G) | Potency (Tov112D)

CC1(CO)CC[C@]2(C(=O)O[C@@H]3O[C@H](CO)[C@@H](O)[C@H](O)[C@H]3O)CC[C@]3(C)C(=CCC4[C@@]5(C)C[C@H](O)[C@H](O[C@@H]6OC[C@@H](O)[C@H](O)[C@H]6O)[C@@](C)(CO)C5CC[C@]43C)C2C1 (some centres undefined)
inactive: activity change, negative = cytotoxicity (C33A) 5.37% [at 11.6 µM] | activity change, negative = cytotoxicity (CAOV3) -5.98% [at 11.6 µM] | activity change, negative = cytotoxicity (CASKI) 3.16% [at 11.6 µM] | activity change, negative = cytotoxicity (Es-2) -0.538% [at 11.6 µM] | activity change, negative = cytotoxicity (HeLa) 1.08% [at 11.6 µM] | activity change, negative = cytotoxicity (Hek293T) 6.32% [at 11.6 µM] | activity change, negative = cytotoxicity (JEG-3) 16.2% [at 11.6 µM] | activity change, negative = cytotoxicity (OV90) 9.02% [at 11.6 µM] | activity change, negative = cytotoxicity (PA-1) -3.32% [at 11.6 µM] | activity change, negative = cytotoxicity (SKOV3) 2.79% [at 11.6 µM] | activity change, negative = cytotoxicity (Tov-21-G) 4.01% [at 11.6 µM] | activity change, negative = cytotoxicity (Tov112D) -0.665% [at 11.6 µM]

C[C@@H]1O[C@@H](O[C@H]2[C@H](OC(=O)C34CCC(C)(C)CC3C3=CCC5C6(C)CC(O)C(O[C@@H]7O[C@H](CO)[C@@H](O)[C@H](O)[C@H]7O)C(C)(C(=O)O)C6CCC5(C)C3(CO)CC4)O[C@H](C)[C@H](O)[C@@H]2O)[C@H](O)[C@H](O)[C@H]1O[C@@H]1OC[C@@H](O)[C@H](O)[C@H]1O (some centres undefined)
inactive: activity change, negative = cytotoxicity (C33A) 7.58% [at 11.6 µM] | activity change, negative = cytotoxicity (CAOV3) 18.2% [at 11.6 µM] | activity change, negative = cytotoxicity (CASKI) 8.6% [at 11.6 µM] | activity change, negative = cytotoxicity (Es-2) 0.101% [at 11.6 µM] | activity change, negative = cytotoxicity (HeLa) 10.9% [at 11.6 µM] | activity change, negative = cytotoxicity (Hek293T) 7.78% [at 11.6 µM] | activity change, negative = cytotoxicity (JEG-3) 4.58% [at 11.6 µM] | activity change, negative = cytotoxicity (OV90) 3.81% [at 11.6 µM] | activity change, negative = cytotoxicity (PA-1) 8.42% [at 11.6 µM] | activity change, negative = cytotoxicity (SKOV3) 7.96% [at 11.6 µM] | activity change, negative = cytotoxicity (Tov-21-G) 2.58% [at 11.6 µM] | activity change, negative = cytotoxicity (Tov112D) 2.79% [at 11.6 µM]
